In the supplement of paper PMC13380429:

What was measured:
[1] = tested on: Vero E6 infected with SARS-CoV-2; test: morphology score (similarity to uninfected cells); higher = more like uninfected cells; details: 24 h
[2] = tested on: Vero E6 infected with SARS-CoV-2; test: SARS-CoV-2 infection rate relative to infected DMSO; higher = more infection, active = 60 or less; details: 24 h

SMILES | morphology score [1] | SARS-CoV-2 infection rate [2]
CN(C(=O)CN(CCO)CC(=O)N(C)C(C)(C)Cc1ccccc1)C(C)(C)Cc1ccccc1 [oxethazaine] (10 µM) | -0.169 | 102% (inactive)
COc1c2ccoc2cc2oc(=O)ccc12 [bergapten] (10 µM) | 0.0727 | 108% (inactive)
CC(C)(CO)Cc1cc(C(C)(C)C)c(O)c(C(C)(C)C)c1 (10 µM) | -0.127 | 108% (inactive)
S=C(NCCc1ccccn1)Nc1ccc(Br)cn1 [trovirdine] (10 µM) | 0.00939 | 110% (inactive)
OC[C@H]1O[C@@H](n2cnc3c(N[C@H]4CCC[C@@H]4O)ncnc32)[C@H](O)[C@@H]1O (10 µM) | 0.227 | 100% (inactive)
CCCCNc1nc(N)c2[nH]c(=O)n(Cc3ccc(OCCN(C)C)nc3)c2n1 (10 µM) | 0.0113 | 103% (inactive)
COc1ccc(Cn2ccc3ccc(C(=O)NO)cc32)cc1 (0.833333 µM) | 0.108 | 111% (inactive)
CC(=O)NC[C@H]1CN(c2ccc(N3CCOCC3)c(F)c2)C(=O)O1 [linezolid] (10 µM) | 0.0235 | 112% (inactive)
CN(C)CCN(Cc1ccccc1)c1ccccn1 [tripelennamine] (10 µM) | -0.0386 | 110% (inactive)
Cc1cccc(Oc2nc3c(C)cccn3c(=O)c2/C=C(\C#N)c2nc3ccccc3s2)c1 (10 µM) | 0.0471 | 106% (inactive)
Cc1sc(N)c(C(=O)c2cccc(C(F)(F)F)c2)c1C (10 µM) | -0.0662 | 99% (inactive)
CC(C)(C)NCc1cc(Nc2ccnc3cc(Cl)ccc23)c2c(c1O)CCCC2 [naphthoquine-phosphate] (10 µM) | 0.103 | 109% (inactive)
Cc1c(C(=O)N2CCOc3ccc(-c4ccc(N)nc4)cc3C2)ccc(S(C)(=O)=O)c1F (0.833333 µM) | -0.0918 | 110% (inactive)
Cn1cc(-c2ccc3nnc(C(F)(F)c4ccc5ncccc5c4)n3n2)cn1 (10 µM) | 0.39 | 95.5% (inactive)
COc1cc(N)c(Cl)cc1C(=O)CCC1CCN(CCNS(C)(=O)=O)CC1 (10 µM) | 0.0872 | 97.5% (inactive)
COc1c(C)c(C(=O)c2ccc(N)c(C(=O)O)c2)n2ccccc12 (10 µM) | 0.0882 | 105% (inactive)
Cn1cc(C(=O)c2cccc3ccccc23)cc1C(=O)O [napirimus] (10 µM) | 0.122 | 107% (inactive)
Fc1ccc2c(CCNCc3cccc(OCC(F)(F)C(F)F)c3)c[nH]c2c1 [idalopirdine] (10 µM) | -0.145 | 114% (inactive)
C[C@@H]1NC(=O)[C@@H](N)CNC(=O)[C@H](C2CCNC(=N)N2)NC(=O)/C(=C/NC(N)=O)NC(=O)[C@H](CNC(=O)CC(N)CCCN)NC1=O.N=C1NCC[C@H]([C@@H]2NC(=O)/C(=C/NC(N)=O)NC(=O)[C@H](CNC(=O)C[C@@H](N)CCCN)NC(=O)[C@H](CO)NC(=O)[C@@H](N)CNC2=O)N1 [capreomycin] (10 µM) | 0.148 | 100% (inactive)
CCCCCCCCCCCCCCCC[N+](C)(C)Cc1ccccc1 [benzyldimethylhexadecylammonium] (10 µM) | 0.298 | 80% (inactive)
CNCC[C@@H](Oc1ccccc1C)c1ccccc1 [atomoxetine] (10 µM) | 0.0668 | 102% (inactive)

SMILES | morphology score [1] | SARS-CoV-2 infection rate [2]
CNC(=O)c1cccc(NC(=O)N2CCC(Oc3ccccc3Cl)CC2)c1 (10 µM) | -0.102 | 114% (inactive)
O=C(O)C[C@H]1CC[C@H](c2ccc(-c3ccc(Nc4ccc(C(F)(F)F)nc4)cn3)cc2)CC1 (10 µM) | 0.27 | 73.5% (inactive)
CCCNC(C)C(=O)Nc1c(C)csc1C(=O)OC (configuration not stated) [articaine] (10 µM) | 0.0926 | 98% (inactive)
O=C(O)CNC(=O)c1ccccc1 [hippuric-acid] (10 µM) | -0.0766 | 109% (inactive)
O=C(/C=C\n1cnc(-c2cc(C(F)(F)F)cc(C(F)(F)F)c2)n1)NNc1cnccn1 [selinexor] (10 µM) | -0.235 | 106% (inactive)
NCC(=O)CCC(=O)O [5-aminolevulinic-acid] (10 µM) | 0.0459 | 113% (inactive)
Cn1cnc2c1c(=O)[nH]c(=O)n2C [theobromine] (10 µM) | 0.00515 | 108% (inactive)
Cc1ncc(Cl)cc1NCc1ccc(C(=O)N[C@@H](CC2CCCC2)C(=O)NC2CC2)s1 (10 µM) | 0.0746 | 106% (inactive)
O=C(O)C[C@H](O)C[C@H](O)/C=C/c1c(C2CC2)nc2ccccc2c1-c1ccc(F)cc1 [pitavastatin] (10 µM) | -0.127 | 115% (inactive)
Cc1cc(NC(=O)Nc2ccc(N(C)C)cc2)c2cc(F)cc(F)c2n1 (10 µM) | 0.204 | 99% (inactive)
O=C(CCCN1CCC(O)(c2ccc(Cl)cc2)CC1)c1ccc(F)cc1 [haloperidol] (10 µM) | -0.0179 | 114% (inactive)
CN1CCc2c(c3ccccc3n2Cc2ccc(C(=O)NO)cc2)C1 [tubastatin-A] (0.833333 µM) | 0.115 | 95.5% (inactive)
O=C(O)c1cnn(-c2nc3cc(OC(F)(F)F)c(Cl)cc3[nH]2)c1 (10 µM) | 0.316 | 88.5% (inactive)
O=C(O)CCC/C=C\C[C@@H]1[C@@H](/C=C/[C@@H](O)COc2cccc(Cl)c2)[C@H](O)C[C@@H]1O (racemic) [cloprostenol-(+/-)] (10 µM) | -0.0265 | 110% (inactive)
COCc1nnc(N2CC(Oc3ccc(F)cc3Cl)C2)n1-c1ccc(OC)nc1 (10 µM) | -0.109 | 106% (inactive)
CC1=C(/C=C/C(C)=C/C=C/C(C)=C/C(=O)O)C(C)(C)CCC1 [tretinoin] (10 µM) | -0.0366 | 104% (inactive)
Clc1ccc(COC(Cn2ccnc2)c2ccc(Cl)cc2Cl)c(Cl)c1 (configuration not stated) [miconazole] (10 µM) | -0.274 | 118% (inactive)
C[N+]12CCCCC1CCC(=C(c1cccs1)c1cccs1)C2 (configuration not stated) [tiquizium] (10 µM) | 0.138 | 93.5% (inactive)
O=C1C(=C(O)/C=C/c2ccc(O)cc2)C(=O)[C@@](O)([C@@H]2O[C@H](CO)[C@@H](O)[C@H](O)[C@H]2O)C(=O)[C@H]1[C@@H]1O[C@H](CO)[C@@H](O)[C@H](O)[C@H]1O (10 µM) | 0.0573 | 104% (inactive)
Cc1noc(-c2ccc(-c3ccc(CC(=O)O)cc3)cc2)c1NC(=O)O[C@H](C)c1ccccc1 (0.833333 µM) | 0.148 | 112% (inactive)
Fc1cc(F)c2c(c1)[C@H]1C=CC[C@H]1C(c1cccnc1)N2 (some centres not stated) [Golgicide A] (0.833333 µM) | 0.281 | 104% (inactive)

SMILES | morphology score [1] | SARS-CoV-2 infection rate [2]
Cc1ccc2c(c1)C1(CCN(CCc3nc(-c4ccccc4)oc3C)CC1)OC(=O)N2 (0.833333 µM) | 0.0199 | 104% (inactive)
Cc1ccc(F)cc1C(=O)Nc1ccc(C(=O)N2Cc3cccn3Cc3ccccc32)c(Cl)c1 [lixivaptan] (10 µM) | 0.0414 | 111% (inactive)
C=C1/C(=C\C=C2/CCC[C@]3(C)[C@@H]([C@H](C)CC[C@@H](O)C(C)C)CC[C@@H]23)C[C@@H](O)C[C@@H]1O [tacalcitol] (10 µM) | -0.24 | 120% (inactive)
CC(=O)NC[C@H]1CN(c2ccc(N3CCN(C(=O)CO)CC3)c(F)c2)C(=O)O1 [eperezolid] (10 µM) | 0.0417 | 112% (inactive)
c1ccc2c(c1)CCC[C@H]2Nc1nc2ccccc2[nH]1 (10 µM) | 0.268 | 89% (inactive)
COc1ccc(Oc2c(Cl)cnn(C3c4ccccc4-c4ccccc43)c2=O)cc1 (10 µM) | 0.0752 | 102% (inactive)
OCCn1cc(-c2ccc3c(c2)CC/C3=N\O)c(-c2ccncc2)n1 (10 µM) | 0.0962 | 79.5% (inactive)
BrC1C(Br)C(Br)C(Br)C(Br)C1Br (configuration not stated) [1,2,3,4,5,6-hexabromocyclohexane] (10 µM) | 0.416 | 85% (inactive)
CO[C@]12C[C@@H](COC(=O)c3cncc(Br)c3)CN(C)[C@@H]1Cc1cn(C)c3cccc2c13 [nicergoline] (10 µM) | 0.275 | 81% (inactive)
N=C(N)NCc1cccc(I)c1 [iobenguane] (10 µM) | 0.132 | 100% (inactive)
CCOC(=O)c1ccc(O)cc1 [ethyl-paraben] (10 µM) | -0.0381 | 104% (inactive)
CCCCCCCCCCCC[N+](C)(C)CCOc1ccccc1 [domiphen] (10 µM) | 0.0254 | 87% (inactive)
Cc1cccc(/C=N/Nc2cc(N3CCOCC3)n3nc(-c4ccncc4)cc3n2)c1 (10 µM) | 0.261 | 50.5% (active)
O.O=[Si]=O.O=[Si]=O.O=[Si]=O.O=[Si]=O.[O]=[Mg].[O]=[Mg].[O]=[Mg] (10 µM) | 0.0643 | 104% (inactive)
CCCCCCCCc1ccc(CCC(N)(CO)CO)cc1 [fingolimod] (10 µM) | 0.717 | 26.5% (active)
Cc1c(C)c2c(c(C)c1O)CCC(C)(COc1ccc(CC3SC(=O)NC3=O)cc1)O2 (configuration not stated) [troglitazone] (10 µM) | 0.342 | 89% (inactive)
COc1c(O[C@@H]2O[C@H](CO)[C@@H](O)[C@H](O)[C@H]2O)cc2c(c1OC)-c1ccc(SC)c(=O)cc1[C@@H](NC(C)=O)CC2 [thiocolchicoside] (10 µM) | -0.00288 | 114% (inactive)
COc1cc(N2CCC(N3CCN(C)CC3)CC2)ccc1Nc1ncc(Cl)c(Nc2ccccc2S(=O)(=O)C(C)C)n1 (0.833333 µM) | 0.115 | 102% (inactive)
CCO[C@@H](Cc1ccc(OCCn2c(C)ccc2-c2ccc(SC)cc2)cc1)C(=O)O [saroglitazar] (10 µM) | 0.336 | 92% (inactive)
